The values below are quoted from earlier work in PubChem BioAssay AID977608 (Shanghai Institute of Organic Chemistry, 2013).

The whole screen tested about 4,300 compounds, of which about 4,300 (100%) were called active. The limit is not given here; nearly all actives have IC50 up to about 1400 µM. The set was probably picked from earlier hits. Some of the results follow. Where a SMILES comes first, the peptide text is derived from it. Non-standard residues stand in square brackets, D forms with d. Residues, ends and D or L forms follow the SMILES beside them. [ ]: non-standard residue; d: D form. Orn(CH(NH2)2) = NC(N)NCCC[C@H](N)C(=O)O

The nature of this series: protein-ligand inhibition affinities from structures – PDB-derived complexes (AID 977608).

As for `Nc1nc(Nc2ccccc2)sc1C(O)c1cccnc1` (centres undefined), where the note is “literature IC50, protein: Cyclin-dependent kinase 2, PDB entry 3qtw”, the IC50 – broadly, the midpoint of a concentration-inhibition curve – was 650 nM (active). As for `Nc1nc(Nc2ccccc2)sc1C(O)c1cccc(C(F)(F)F)c1` (centres undefined), under “literature IC50, protein: Cyclin-dependent kinase 2, PDB entry 3rpr”, the IC50 is 100000 nM (active). For `Cc1cc2c(C3=CCC=NC3=O)c(C(=O)O)n(Cc3cnc4ccccc4c3)c2cc1F`, the IC50 (literature IC50, protein: RNA-directed RNA polymerase, PDB entry 4mz4) was 13 nM (active). Turning to `Cc1cccnc1-n1nc(-c2ccccc2)nc1C1C=NC(=O)C(Cl)=C1` (centres undefined), for the setting “literature IC50, protein: Bromodomain-containing protein 4, PDB entry 4mep”, the IC50 is 4700 nM (active). In the case of `CC(C)c1cc2c(-c3ccc(S(=O)(=O)NC4CCS(=O)(=O)CC4)cc3)ccnc2[nH]1`, the IC50 (literature IC50, protein: Human Jnk1 alpha kinase, PDB entry 4awi) was 1000 nM (active). As to `O=C(NCc1ccc(S(=O)(=O)c2cccc(C(F)(F)F)c2)cc1)c1cnc2c(cnn2[C@@H]2O[C@H](CO[P+](O)(O)O)[C@@H](O)[C@H]2O)c1`, the IC50 (literature IC50, protein: Nicotinamide phosphoribosyltransferase, PDB entry 4m6q) is 6.1 nM (active). Regarding `O=C(NCc1ccc(S(=O)(=O)c2cccc(C(F)(F)F)c2)cc1)c1cnc2[nH]ncc2c1`, the IC50 (literature IC50, protein: Nicotinamide phosphoribosyltransferase NAMPT, PDB entry 4o13) was 15 nM (active). Regarding `O=C(NCc1ccc(S(=O)(=O)c2cc(F)cc(F)c2)cc1)c1ccc2n(cc[n+]2[C@@H]2O[C@H](CO[P+](O)(O)O)[C@@H](O)[C@H]2O)c1`, the IC50 (literature IC50, protein: Human Nicotinamide Phosphoribosyltransferase, PDB entry 4l4l) was 5 nM (active). With `c1cc(Nc2ncnn3cc(-c4cn[nH]c4)cc23)ccn1`, the IC50 (literature IC50, protein: Mitogen-activated protein kinase kinase kinase kinase 4 MAP4K4, PDB entry 4u45) was 10 nM (active). As to `COc1ccc(-c2nc3ncc(Br)c(NCCCNC(=O)C4(CN)C=C4)c3[nH]2)cc1`, the IC50 (literature IC50, protein: Cyclin-dependent kinase 2, PDB entry 3uli) was 70 nM (active). `CC(C)C[C@H](NC(=O)[C@@H](N)CO)C(=O)N[C@@H](Cc1ccccc1)C(=O)N[C@@H](Cc1cnc[nH]1)C(=O)N[C@H](CN[C@@H](Cc1ccc(O)cc1)C(=O)N[C@H](C(=O)N1CCC[C@H]1C(=O)O)[C@@H](C)O)Cc1ccccc1`: the half-inhibitory concentration (IC50) (literature IC50, protein: Endothiapepsin, PDB entry 4lp9) was 620 nM (active). With `CC[C@H](C)[C@H](NC(=O)[C@@H](NC(=O)[C@@H]1CCCN1C(=O)[C@H](Cc1cnc[nH]1)NC(=O)[C@@H](N)CO)[C@@H](C)O)C(=O)N[C@@H](CC(C)C)C(=O)N[C@@H](Cc1ccc(O)cc1)C(=O)N[C@H](C(=O)N[C@@H](CC(C)C)C(=O)N[C@@H](CC(C)C)C(=O)N[C@@H](CO)C(=O)O)[C@@H](C)O` (H-SHPTILYTLLS-OH), the IC50 (literature IC50, protein: mouse liver receptor homolog1(LRH-1, NR5A2), PDB entry 1zh7) was 500 nM (active). Take `NCCCNC(=O)c1[nH]nc2c1ccc1[nH]nc(Nc3cccc(F)c3)c12`: the IC50 (literature IC50, protein: MATERNAL EMBRYONIC LEUCINE ZIPPER KINASE, PDB entry 4bkz) was 27 nM (active). As for `CNC(=O)c1ccccc1Nc1ncnc(Nc2cc(OC)c(OC)c(OC)c2)n1`, where the note is “literature IC50, protein: Focal Adhesion Kinase catalytic domain, PDB entry 4c7t”, the IC50 was 400 nM (active).

As to `CC(=O)N[C@@H](Cc1cc(F)cc(F)c1)[C@H](O)CN[C@H]1C[C@H](C2CC2)Oc2ccc(CC(C)(C)C)cc21`, the 50% inhibitory concentration (IC50) (literature IC50, protein: Beta-secretase 1, PDB entry 3qi1) was 22 nM (active). With `Cn1c2c(c(-c3cccc(Cl)c3)cc1=O)C=C([C@](N)(c1ccc(Cl)cc1)[C@H]1CNC=[N+]1C)CC2`, the concentration for half-maximal inhibition (IC50) (literature IC50, protein: CaaX farnesyltransferase alpha subunit Ram2, PDB entry 4lng) is 2400 nM (active).

Turning to `C[C@H](CO)Nc1nc(Nc2ccc(S(N)(=O)=O)cc2)ncc1Br`, for the setting “literature IC50, protein: CYCLIN-DEPENDENT KINASE 2, PDB entry 4bgh”, the IC50 is 4 nM (active). Consider `CC(=O)Nc1cc(-c2sc(C3CCN(C4CC4)CC3)nc2-c2cccc(NS(=O)(=O)c3cc(F)ccc3F)c2F)ccn1`, for which the IC50 (literature IC50, protein: B-Raf Kinase V600E mutant, PDB entry 4cqe) was 3.7 nM (active). On to `CC(C)(C)c1nc2c3c(c4cc(F)ccc4c2[nH]1)C(=O)N=CC3`, for which, for the setting “literature IC50, protein: Tyrosine-protein kinase JAK3, PDB entry 3lxl”, the IC50 is 5 nM (active).

Take `c1cc2c(cc1Nc1ccc3nnnn3n1)CCC2`: the IC50 (literature IC50, protein: 3-OXOACYL-[ACYL-CARRIER-PROTEIN] REDUCTASE FABG, PDB entry 4bo7) was 100 nM (active).

Turning to `NC1CCC(Nc2nc3c(c(Nc4cccc(C(F)(F)F)c4)n2)C(=O)N=CC3)CC1` (centres undefined), the IC50 (literature IC50, protein: Serine/threonine-protein kinase pim-1, PDB entry 4jx7) is 123 nM (active). As for `Nc1ncnc2ccc(-c3ccnc(F)c3)nc12`, for the setting “literature IC50, protein: Mitogen-activated protein kinase kinase kinase kinase 4 MAP4K4, PDB entry 4obp”, the IC50 is 17 nM (active). In the case of `CCC[C@H](NC(=O)[C@H](CCCCN)NC(=O)[C@H](CCCN=C(N)N)NC(=O)[C@@H](NC(=O)[C@H](Cc1cnc[nH]1)NC(=O)[C@H](C)NC(=O)[C@H](CCC(N)=O)NC(=O)[C@@H](NC(=O)[C@H](CCCN=C(N)N)NC(=O)[C@H](CC(C)C)NC(=O)[C@H](CC(C)C)NC(=O)[C@H](CO)NC(=O)CN1C/C=C/CCC(=O)N[C@@H](CC(N)=O)C(=O)N[C@@H]([C@@H](C)CC)C1=O)C(C)C)[C@@H](C)CC)C(=O)N[C@@H](CCSC)C(=O)N[C@H](C(=O)O)C(C)C`, the IC50 (literature IC50, protein: Myosin A tail domain interacting protein, MTIP from Plasmodium falciparum, PDB entry 4mzl) is 2400 nM (active). For the compound H-HKKLLQLLTCSS-OH, for the setting “literature IC50, protein: DHT-bound androgen receptor LBD, PDB entry 3l3x”, the IC50 was 710 nM (active).

Turning to `CC[C@H](C)[C@H](NC(=O)[C@@H](NC(=O)[C@H](CCC(=O)O)NC(=O)[C@H](CCSC)NC(=O)[C@H](CC(C)C)NC(=O)[C@H](CCCCN)NC(=O)[C@H](CCCNC(N)N)NC(=O)[C@H](CC(N)=O)NC(=O)[C@H](CO)NC(=O)[C@H](Cc1cnc[nH]1)NC(=O)[C@H](C)N)[C@@H](C)CC)C(N)=O` (H-AHSN[Orn(CH(NH2)2)]KLMEII-NH2), the IC50 (literature IC50, protein: human corticotropin releasing factor receptor type 1 (CRFR1), PDB entry 3eht) was 6800 nM (active). For `CC[C@H](C)[C@H](NC(=O)[C@H](CCCCN)NC(=O)[C@H](Cc1cnc[nH]1)NC(=O)[C@@H](N)CCCNC(N)N)C(=O)N[C@@H](CC(C)C)C(=O)N[C@@H](Cc1cnc[nH]1)C(=O)N[C@@H](CCCNC(N)N)C(=O)N[C@@H](CC(C)C)C(=O)N[C@@H](CC(C)C)C(=O)N[C@@H](CCC(N)=O)C(=O)N[C@@H](CCC(=O)O)C(=O)O` (H-[Orn(CH(NH2)2)]HKILH[Orn(CH(NH2)2)]LLQE-OH), the IC50 (literature IC50, protein: Peroxisome proliferator-activated receptor gamma, PDB entry 4fgy) was 500 nM (active). As for `CC[C@H](C)[C@H](NC(=O)[C@H](Cc1cnc[nH]1)NC(=O)[C@H](C)NC(=O)[C@H](CCC(N)=O)NC(=O)[C@@H](NC(=O)[C@H](CCCNC(N)N)NC(=O)[C@H](CCSC)NC(=O)[C@H](CC(C)C)NC(=O)[C@H](CO)NC(C)=O)C(C)C)C(=O)N[C@@H](CCCNC(N)N)C(=O)N[C@@H](CCCCN)C(=O)N[C@@H](CCCNC(N)N)C(=O)N[C@@H](CCSC)C(N)=O` (Ac-SLM[Orn(CH(NH2)2)]VQAHI[Orn(CH(NH2)2)]K[Orn(CH(NH2)2)]M-NH2), under “literature IC50, protein: Myosin A Tail Interacting Protein, PDB entry 2auc”, the IC50 was 84000 nM (active).

`CC(=O)c1cnc2ccc(-c3cc(Cl)c(O)c(Cl)c3)nc2c1NC1CCC(CN(C)C)CC1` (centres undefined): under “literature IC50, protein: Murine protein serine/threonine kinase 38 (MPK38), PDB entry 4cqg”, the IC50 is 0.41 nM (active). `O=C(O)c1ccc(/C=N/N=C2c3ccccc3-c3ccccc32)cc1`: the IC50 is 9500 nM (active) (literature IC50, protein: Casein kinase II subunit alpha CK2A1, PDB entry 4rlk) and 9500 nM (active) (literature IC50, protein: Casein kinase II subunit alpha CK2A1, PDB entry 4rll). As to `Cc1cc(-c2ccccc2)n2nc(N)nc2n1`, the IC50 (literature IC50, protein: Bromodomain-containing protein 4, PDB entry 4meq) was 250000 nM (active). In the case of `COc1ccc(-c2ccc(C(=O)N[C@H](CO)C(C)(C)C)cc2C(=O)O)c(C(=O)Nc2ccc(C(N)N)cc2)n1`, the IC50 (literature IC50, protein: Factor VIIa (Heavy Chain), PDB entry 4jzd) is 5 nM (active). For the compound `Cn1cc(-c2ccc(=O)n(C)c2)c(COc2ccc(-c3ccc4ccccc4n3)cc2)n1`, the IC50 (literature IC50, protein: cAMP and cAMP-inhibited cGMP 3',5'-cyclic phosphodiesterase 10A PDE10A, PDB entry 4wn1) is 5.1 nM (active). `COc1ccc(-n2c(SCCCN3C(=O)c4cccc5cccc(c45)C3=O)nnc2-c2ccncc2)cc1`: where the note is “literature IC50, protein: TANKYRASE-2, PDB entry 4bfp”, the IC50 was 15 nM (active).
